Laboratory results reported in the supplement of paper PMC10849652.
About 7,900 targets were measured; listed, in parts, are those with a hit and a random draw of the rest. About 0.6% of all pairs of compound and target were hits.

Each target was assayed with c1cn2cc(-c3ccc4cn[nH]c4c3)nc(Nc3ccc(N4CCOCC4)cc3)c2n1 [entospletinib] (assay: log2 fold change, soluble protein after heating vs DMSO (PISA); higher = thermal stabilisation; K562 cells, 10 uM, 30 min; active = over 0.2 and 3.5 SD of the protein, either way, in both replicates (recomputed)).
Method in brief: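 K562 cells at 2×10^6 cells/mL were given 10 μM compound for 30 min. Aliquots then went through 3 min of heating across 48°C-58°C, were pooled, and were extracted in PBS with 0.5% NP-40 at 4°C, and the supernatant after 21,000xg for 90 min was quantified by TMTpro 16plex LC-MS/MS with channel sums equalised. Thermal stability relative to control samples, from duplicates, is given as log2 fold change.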

Chain of UniProt Q9Y385 (Q9Y385 whole entry, looked up): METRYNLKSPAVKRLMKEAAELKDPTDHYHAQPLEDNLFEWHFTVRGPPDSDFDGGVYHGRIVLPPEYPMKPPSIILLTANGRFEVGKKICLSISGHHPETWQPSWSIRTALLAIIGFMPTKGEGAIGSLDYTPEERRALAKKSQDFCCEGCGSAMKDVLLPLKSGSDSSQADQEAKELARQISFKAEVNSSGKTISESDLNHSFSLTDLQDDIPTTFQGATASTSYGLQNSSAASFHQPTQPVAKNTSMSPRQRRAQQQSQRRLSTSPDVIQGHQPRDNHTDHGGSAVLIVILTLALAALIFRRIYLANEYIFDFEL
Chain of UniProt Q9NP79 (Q9NP79 whole entry, looked up): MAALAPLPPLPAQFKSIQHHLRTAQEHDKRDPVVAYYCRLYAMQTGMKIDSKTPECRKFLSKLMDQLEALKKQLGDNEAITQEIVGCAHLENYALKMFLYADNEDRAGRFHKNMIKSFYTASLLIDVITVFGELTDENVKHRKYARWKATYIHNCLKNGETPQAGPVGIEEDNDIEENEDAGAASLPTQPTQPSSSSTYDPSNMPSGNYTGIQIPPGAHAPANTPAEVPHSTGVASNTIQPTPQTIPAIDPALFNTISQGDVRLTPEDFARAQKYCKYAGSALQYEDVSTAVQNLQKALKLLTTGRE
Chain of UniProt Q96LJ8 (Q96LJ8 whole entry, looked up): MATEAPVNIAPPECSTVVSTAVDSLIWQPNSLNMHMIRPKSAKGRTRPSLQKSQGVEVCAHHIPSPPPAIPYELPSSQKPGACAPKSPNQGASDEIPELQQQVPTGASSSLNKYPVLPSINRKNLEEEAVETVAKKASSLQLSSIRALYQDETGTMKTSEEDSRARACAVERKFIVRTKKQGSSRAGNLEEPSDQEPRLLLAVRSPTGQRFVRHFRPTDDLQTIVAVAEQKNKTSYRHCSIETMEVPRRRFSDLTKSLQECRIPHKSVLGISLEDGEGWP
Chain of UniProt Q9BQB6 (Q9BQB6 whole entry, looked up): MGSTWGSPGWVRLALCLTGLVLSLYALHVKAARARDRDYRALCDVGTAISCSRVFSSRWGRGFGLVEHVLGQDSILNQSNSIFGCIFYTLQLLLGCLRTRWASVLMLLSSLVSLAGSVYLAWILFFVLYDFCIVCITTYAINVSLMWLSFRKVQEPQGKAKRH
Chain of UniProt Q99986 (Q99986 whole entry, looked up): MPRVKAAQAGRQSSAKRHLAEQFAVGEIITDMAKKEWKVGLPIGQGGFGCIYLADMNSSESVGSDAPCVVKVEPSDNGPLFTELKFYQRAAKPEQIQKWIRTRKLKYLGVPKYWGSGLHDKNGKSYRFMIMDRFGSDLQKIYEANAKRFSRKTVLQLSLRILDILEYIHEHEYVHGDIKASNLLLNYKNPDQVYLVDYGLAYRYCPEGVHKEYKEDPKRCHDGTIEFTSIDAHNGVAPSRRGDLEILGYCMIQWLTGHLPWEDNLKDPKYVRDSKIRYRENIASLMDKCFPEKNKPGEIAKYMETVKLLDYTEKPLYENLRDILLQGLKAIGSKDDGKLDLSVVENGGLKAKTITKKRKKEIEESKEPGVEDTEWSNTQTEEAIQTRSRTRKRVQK
Chain of UniProt Q14157 (Q14157 whole entry, looked up): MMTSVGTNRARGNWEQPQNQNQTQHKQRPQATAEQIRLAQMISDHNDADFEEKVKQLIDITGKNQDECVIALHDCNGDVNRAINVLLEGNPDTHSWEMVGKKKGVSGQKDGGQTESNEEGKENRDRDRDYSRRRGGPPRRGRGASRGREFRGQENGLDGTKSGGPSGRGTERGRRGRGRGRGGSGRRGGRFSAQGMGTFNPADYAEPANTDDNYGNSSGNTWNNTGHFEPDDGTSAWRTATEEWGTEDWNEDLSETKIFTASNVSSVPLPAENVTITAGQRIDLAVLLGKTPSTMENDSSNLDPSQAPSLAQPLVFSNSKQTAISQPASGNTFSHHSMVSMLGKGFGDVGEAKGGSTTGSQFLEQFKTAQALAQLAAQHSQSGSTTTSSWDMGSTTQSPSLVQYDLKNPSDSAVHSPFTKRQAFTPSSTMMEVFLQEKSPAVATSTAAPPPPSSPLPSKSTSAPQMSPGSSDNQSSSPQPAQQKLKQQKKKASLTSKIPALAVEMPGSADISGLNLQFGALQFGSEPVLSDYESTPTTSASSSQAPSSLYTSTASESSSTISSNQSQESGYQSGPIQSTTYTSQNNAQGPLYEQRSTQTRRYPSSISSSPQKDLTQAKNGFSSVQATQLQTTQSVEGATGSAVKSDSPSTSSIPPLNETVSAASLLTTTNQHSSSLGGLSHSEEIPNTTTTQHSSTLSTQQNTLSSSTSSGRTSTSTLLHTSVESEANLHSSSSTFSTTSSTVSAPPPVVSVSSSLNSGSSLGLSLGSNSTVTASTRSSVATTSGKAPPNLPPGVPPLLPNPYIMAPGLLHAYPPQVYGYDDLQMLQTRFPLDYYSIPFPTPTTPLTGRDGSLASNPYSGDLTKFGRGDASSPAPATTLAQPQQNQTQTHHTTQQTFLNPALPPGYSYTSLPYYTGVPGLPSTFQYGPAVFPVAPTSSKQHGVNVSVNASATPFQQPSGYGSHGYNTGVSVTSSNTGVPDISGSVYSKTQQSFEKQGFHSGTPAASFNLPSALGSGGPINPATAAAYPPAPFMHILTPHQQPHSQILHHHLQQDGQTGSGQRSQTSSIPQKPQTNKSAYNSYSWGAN
Chain of UniProt Q01081 (Q01081 whole entry, looked up): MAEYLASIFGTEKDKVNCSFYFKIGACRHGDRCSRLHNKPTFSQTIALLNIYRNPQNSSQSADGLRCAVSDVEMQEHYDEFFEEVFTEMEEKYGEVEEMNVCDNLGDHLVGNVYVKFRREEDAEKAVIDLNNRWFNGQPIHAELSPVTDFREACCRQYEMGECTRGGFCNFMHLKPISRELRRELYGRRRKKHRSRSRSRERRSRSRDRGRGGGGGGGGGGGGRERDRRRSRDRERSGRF
Chain of UniProt P22314 (P22314 whole entry, looked up): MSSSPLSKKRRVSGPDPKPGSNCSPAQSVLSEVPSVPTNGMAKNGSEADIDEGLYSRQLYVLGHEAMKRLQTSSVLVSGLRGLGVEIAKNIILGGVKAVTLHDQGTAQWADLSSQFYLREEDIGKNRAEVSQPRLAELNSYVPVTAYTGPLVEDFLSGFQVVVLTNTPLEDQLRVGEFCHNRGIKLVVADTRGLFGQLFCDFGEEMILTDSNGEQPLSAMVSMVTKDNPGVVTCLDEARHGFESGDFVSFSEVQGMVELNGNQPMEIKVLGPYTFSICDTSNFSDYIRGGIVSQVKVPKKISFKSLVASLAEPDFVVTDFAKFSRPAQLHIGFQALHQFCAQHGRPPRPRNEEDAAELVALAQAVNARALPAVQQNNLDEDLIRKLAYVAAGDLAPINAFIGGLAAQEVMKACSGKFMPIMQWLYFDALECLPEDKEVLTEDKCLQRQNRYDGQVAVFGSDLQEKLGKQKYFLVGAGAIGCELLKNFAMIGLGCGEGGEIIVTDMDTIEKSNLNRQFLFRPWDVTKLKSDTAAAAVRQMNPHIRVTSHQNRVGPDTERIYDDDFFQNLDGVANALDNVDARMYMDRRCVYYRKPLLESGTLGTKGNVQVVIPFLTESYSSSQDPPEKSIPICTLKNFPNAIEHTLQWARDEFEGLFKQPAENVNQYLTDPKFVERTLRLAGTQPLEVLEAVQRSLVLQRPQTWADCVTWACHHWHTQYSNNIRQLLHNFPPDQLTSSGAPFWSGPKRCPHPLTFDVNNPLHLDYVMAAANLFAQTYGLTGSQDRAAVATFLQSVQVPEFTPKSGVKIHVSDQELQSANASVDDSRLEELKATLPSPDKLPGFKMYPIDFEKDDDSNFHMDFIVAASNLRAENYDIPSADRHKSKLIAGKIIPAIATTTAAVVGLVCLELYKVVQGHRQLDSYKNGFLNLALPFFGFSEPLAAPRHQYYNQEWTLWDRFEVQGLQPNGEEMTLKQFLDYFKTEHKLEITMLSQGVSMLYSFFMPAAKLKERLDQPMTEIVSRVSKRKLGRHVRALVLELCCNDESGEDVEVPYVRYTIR
Chain of UniProt Q9Y5Z9 (Q9Y5Z9 whole entry, looked up): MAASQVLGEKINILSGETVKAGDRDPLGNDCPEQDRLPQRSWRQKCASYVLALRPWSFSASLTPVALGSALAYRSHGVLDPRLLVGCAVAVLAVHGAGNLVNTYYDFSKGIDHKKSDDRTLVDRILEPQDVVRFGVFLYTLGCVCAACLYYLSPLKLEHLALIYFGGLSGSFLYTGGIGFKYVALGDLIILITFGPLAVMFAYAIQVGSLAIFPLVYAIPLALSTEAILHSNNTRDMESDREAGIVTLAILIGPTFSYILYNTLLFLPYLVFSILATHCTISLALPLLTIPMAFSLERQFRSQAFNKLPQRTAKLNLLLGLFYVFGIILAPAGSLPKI
Chain of UniProt Q15642 (Q15642 whole entry, looked up): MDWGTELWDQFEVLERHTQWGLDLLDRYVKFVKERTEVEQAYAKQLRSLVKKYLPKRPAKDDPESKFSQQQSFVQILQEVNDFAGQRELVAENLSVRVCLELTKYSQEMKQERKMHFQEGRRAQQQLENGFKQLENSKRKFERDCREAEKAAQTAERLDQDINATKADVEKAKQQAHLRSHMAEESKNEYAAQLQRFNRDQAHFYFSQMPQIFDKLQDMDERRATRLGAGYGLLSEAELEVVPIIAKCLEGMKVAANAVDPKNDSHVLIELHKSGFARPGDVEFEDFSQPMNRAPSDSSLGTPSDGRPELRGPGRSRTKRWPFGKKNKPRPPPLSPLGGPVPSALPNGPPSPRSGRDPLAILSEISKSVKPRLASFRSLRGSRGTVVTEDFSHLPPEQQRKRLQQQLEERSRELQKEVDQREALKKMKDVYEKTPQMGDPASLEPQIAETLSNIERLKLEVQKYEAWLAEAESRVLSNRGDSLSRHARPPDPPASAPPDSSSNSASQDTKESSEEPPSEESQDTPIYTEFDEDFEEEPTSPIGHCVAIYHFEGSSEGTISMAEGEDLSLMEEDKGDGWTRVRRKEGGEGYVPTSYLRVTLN
Chain of UniProt O00258 (O00258 whole entry, looked up): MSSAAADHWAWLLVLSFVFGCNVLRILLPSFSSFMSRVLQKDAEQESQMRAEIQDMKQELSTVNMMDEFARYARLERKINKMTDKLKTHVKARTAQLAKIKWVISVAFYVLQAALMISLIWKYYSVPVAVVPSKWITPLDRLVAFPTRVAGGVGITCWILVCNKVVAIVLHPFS

log2 fold change, inactive:
UBA6 0.014
TOE1 (UniProt Q96GM8) 0.058
WASHC3 (UniProt Q9Y3C0) 0.007
VRK1 (UniProt Q99986) -0.149
TMTC3 (UniProt Q6ZXV5) 0.007
TRAPPC6B (UniProt Q86SZ2) -0.003
VWA3B isoform 6 (UniProt Q502W6) -0.237
XRCC5 (UniProt P13010) -0.039
TRMT2A (UniProt Q8IZ69) 0.1
WAPL isoform 3 (UniProt Q7Z5K2) -0.037
TRAPPC13 isoform 5 (UniProt A5PLN9) -0.022
VPS33B (UniProt Q9H267) 0.008
UBAP2L (UniProt F8W726) -0.078
VPS50 (UniProt Q96JG6) -0.045
UBIAD1 (UniProt Q9Y5Z9) -0.013
UBA1 (UniProt P22314) -0.025
VKORC1 (UniProt Q9BQB6) 0.006
USP7 (UniProt Q93009) -0.019
UBE2J1 (UniProt Q9Y385) 0
WRB (UniProt O00258) 0.005
TTC33 (UniProt Q6PID6) 0.094
TRMT61A (UniProt Q96FX7) 0.123
TMEM161B (UniProt Q8NDZ6) 0.016
TMEM208 (UniProt Q9BTX3) -0.062
UBAP2L isoform 5 (UniProt Q14157) -0.007
TNPO1 (UniProt Q92973) -0.001
WDR4 (UniProt P57081) -0.027
U2AF1 isoform 2 (UniProt Q01081) -0.052
VTI1B (UniProt Q9UEU0) 0.082
VTI1A (UniProt Q96AJ9) 0.013
VTA1 (UniProt Q9NP79) -0.005
TRIP10 (UniProt Q15642) 0.061
XPO6 (UniProt Q96QU8) -0.027
TMEM192 (UniProt Q8IY95) 0.071
UFM1 (UniProt P61960) -0.079
XPNPEP3 (UniProt Q9NQH7) -0.025
TNFRSF10A (UniProt O00220) 0.011
UBXN10 (UniProt Q96LJ8) 0.013
TOM1 isoform 2 (UniProt O60784) 0.009
